Measurements reported in PubChem BioAssay (NCI).
Compounds without any hit were thinned out: in the full panel of roughly 79,000, 15% have a hit. A number with no mark means an inactive call. Active and inactive are the calls of the source. Rule as the data show it: active = growth inhibition above about 70%; inactive = the rest.

Assays:
[1] = NCI Yeast Anticancer Drug Screen. Data for the rad50 strain (AID 155);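 also: 0% = growth of vehicle-only cultures of the same strain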; details: S. cerevisiae rad50 strain growth inhibition, stronger effect = higher value
Outline: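 Growth of the mutant yeast was measured after compound exposure and referenced to vehicle-treated cultures.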

[2] = NCI Yeast Anticancer Drug Screen. Data for the mec2-1 strain (AID 157); details: S. cerevisiae mec2-1 strain, stronger effect = higher value
Outline: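 Readout is yeast growth inhibition, normalised to vehicle-treated controls, in the mec2-1 strain exposed to compound.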

[3] = NCI Yeast Anticancer Drug Screen. Data for the sgs1 mgt1 strain (AID 161);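 also: 0% = growth of cultures given vehicle only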; details: S. cerevisiae sgs1 mgt1 strain, stronger effect = higher value
Outline: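 Compounds are added to genetically altered yeast, and growth is compared with cultures given vehicle alone to give percent inhibition.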

[4] = NCI Yeast Anticancer Drug Screen. Data for the cln2 rad14 strain (AID 165);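 also: 0% = growth equal to vehicle treated cultures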; details: S. cerevisiae cln2 rad14 strain, stronger effect = higher value
Outline: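 Relative to vehicle controls, growth inhibition of compound-treated cln2 rad14 yeast was recorded.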

[5] = NCI Yeast Anticancer Drug Screen. Data for the bub3 strain (AID 167); details: S. cerevisiae bub3 mutant strain, stronger effect = higher value
Outline: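 Whole-cell yeast assay. The mutant strain was incubated with compounds, and growth inhibition was determined by comparison with vehicle-treated cells.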

[6] = NCI Yeast Anticancer Drug Screen. Data for the mlh1 rad18 strain (AID 175); details: S. cerevisiae mlh1 rad18 strain growth inhibition, stronger effect = higher value
Outline: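 Test agents were incubated with a yeast strain of defined genotype (DNA damage repair defect). Inhibition of growth was derived by comparison with vehicle-exposed cultures.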

[7] = at 5.0 µM (retest, dose inferred, filed as 0.5)
[8] = at 50.0 µM (retest, dose inferred, filed as 5.0)

Row | Structure (SMILES) | growth inhibition [1, 7] | growth inhibition [1, 8] | growth inhibition ([1]; at 50.0 µM) | growth inhibition [2, 7] | growth inhibition [2, 8] | growth inhibition ([2]; at 50.0 µM) | growth inhibition [3, 7] | growth inhibition [3, 8] | growth inhibition ([3]; at 50.0 µM) | growth inhibition [4, 7] | growth inhibition [4, 8] | growth inhibition ([4]; at 50.0 µM) | growth inhibition [5, 7] | growth inhibition [5, 8] | growth inhibition ([5]; at 50.0 µM) | growth inhibition [6, 7] | growth inhibition [6, 8] | growth inhibition ([6]; at 50.0 µM)
1 | O=[N+]([O-])c1ccc(C2C3CC4C(OOC42)C3I)cc1 (centres undefined) | 0% | 20% | 23.5% | 0% | 9% | 18.1% | -4% | 12% | 32.8% | -1% | -7% | -27.4% | 28% | 98% (active) | 97.2% (active) | 0% | 27% | 31.4%
2 | O=S(=O)(CCBr)CCBr | 51% | 68% | 88.3% (active) | 43% | 56% | 84.2% (active) | 66% | 89% (active) | 88.4% (active) | 92% (active) | 93% (active) | 41.9% | 80% (active) | 94% (active) | 83.2% (active) | 33% | 57% | 85.2% (active)
3 | OC(CN(CCCl)CCCl)C(O)C(O)C(O)CN(CCCl)CCCl (centres undefined) | 6% | 81% (active) | 77.6% (active) | 9% | 59% | 24% | -4% | 33% | 30.2% | -6% | 50% | 82.1% (active) | -7% | 11% | -12.1% | 35% | 95% (active) | 82.1% (active)
4 | CC/C(=C/c1ccc(OC)cc1OC)[N+](=O)[O-] | 66% | 99% (active) | 99.4% (active) | 48% | 100% (active) | 99.7% (active) | 51% | 98% (active) | 99% (active) | 22% | 99% (active) | 99.3% (active) | 44% | 99% (active) | 99.5% (active) | 39% | 99% (active) | 99.2% (active)
5 | O=[N+]([O-])c1cc[n+]([O-])c2ccccc12 | 99% (active) | 98% (active) | 99.2% (active) | 100% (active) | 99% (active) | 53.9% | 99% (active) | 99% (active) | 54.9% | 100% (active) | 100% (active) | 99.3% (active) | 98% (active) | 99% (active) | 49.5% | 99% (active) | 99% (active) | 98% (active)
6 | C[C@]12C/C(=C/O)C(=O)C(O)=C1CC[C@@H]1C2CC[C@@]2(C)C1CC[C@@H]2O (some centres undefined) | 6% | 56% | 78.9% (active) | 5% | 33% | 59.4% | 4% | 70% (active) | 52.2% | 6% | 52% | 62.2% | -39% | 81% (active) | 79.4% (active) | 8% | 74% (active) | 89.2% (active)
7 | CCCCCCCCCCCCCC(=O)O[C@H]1CC[C@H](NC(=O)[C@H](OC)[C@H](O)[C@@H](O)[C@H](O)/C=C/C(C)C)C(=O)NC1 | -1% | 93% (active) | 88.1% (active) | 4% | 96% (active) | 87.4% (active) | -2% | 92% (active) | 89.5% (active) | 11% | 93% (active) | 71.5% (active) | 4% | 96% (active) | 92.2% (active) | -1% | 94% (active) | 85.6% (active)
8 | CN(C=O)C(=S)[S][Sb]([S]C(=S)N(C)C=O)[S]c1nc2ccc(N=Nc3ccc(NS(=O)(=O)c4ccc(NC(=O)C(N5CC5)(N5CC5)N5CC5)cc4)cc3)cc2s1 | 4% | 6% | 99.2% (active) | 0% | -5% | 99.3% (active) | -1% | 20% | 99.5% (active) | 4% | 3% | 98.7% (active) | 2% | 8% | 99.2% (active) | 0% | 4% | 99.2% (active)
9 | COc1c(Cl)[c]([Hg][O]C(C)=O)c(NCC(C)=O)c(OC)[c]1[Hg][O]C(C)=O | 80% (active) | 94% (active) | 87.3% (active) | 99% (active) | 94% (active) | 90.5% (active) | 99% (active) | 95% (active) | 90.8% (active) | 35% | 95% (active) | 89.4% (active) | 99% (active) | 94% (active) | 89.4% (active) | 95% (active) | 94% (active) | 86.4% (active)
10 | CN(C)c1ccc(/C=C/c2cc3scc(-c4ccccc4)[n+]3c3ccccc23)cc1 | -2% | 87% (active) | 98.7% (active) | 4% | 99% (active) | 99.5% (active) | -1% | 99% (active) | 99.4% (active) | -3% | 98% (active) | 99% (active) | 18% | 97% (active) | 99% (active) | 14% | 99% (active) | 99.2% (active)
11 | COc1cc2c(c3c[n+](C)c4c5cc6c(cc5ccc4c13)OCO6)OCO2 | 98% (active) | 98% (active) | 92.2% (active) | 99% (active) | 99% (active) | 94.8% (active) | 99% (active) | 98% (active) | 93.7% (active) | 98% (active) | 98% (active) | 92.2% (active) | 98% (active) | 97% (active) | 93.1% (active) | 99% (active) | 98% (active) | 92.8% (active)
12 | NCCCN1CCN(CCCN2CC2)CC1 | 1% | 84% (active) | 93.9% (active) | 1% | 30% | 58.3% | -1% | 83% (active) | 85.3% (active) | -1% | 92% (active) | 93.5% (active) | 0% | 80% (active) | 86.5% (active) | -1% | 71% (active) | 89.8% (active)
13 | O=c1s[se]c2ccccc12 | 27% | 98% (active) | 84.2% (active) | 13% | 99% (active) | 87.1% (active) | 17% | 99% (active) | 90.1% (active) | 21% | 98% (active) | 92.2% (active) | -2% | 99% (active) | 89.8% (active) | 25% | 97% (active) | 91.9% (active)
14 | C[CH2][Hg] | 98% (active) | 99% (active) | 99.1% (active) | 100% (active) | 99% (active) | 99.5% (active) | 99% (active) | 99% (active) | 57.1% | 99% (active) | 100% (active) | 59.3% | 99% (active) | 99% (active) | 99.2% (active) | 94% (active) | 99% (active) | 52.2%
15 | O=NNc1c[nH]c(=O)[nH]c1=O | 1% | 69% | 72.6% (active) | 0% | 14% | 5.85% | -1% | 29% | 17.1% | -5% | 12% | 4.3% | -1% | -12% | 0.3% | 3% | 39% | 21.1%
16 | N#CC1CC[CH-]CC1.[Cl-].[Cl-].[Cl-].[Cl-].[Cl-].[Sb+5].c1ccncc1 | -1% | 98% (active) | 99.1% (active) | 3% | 100% (active) | 96.3% (active) | 5% | 99% (active) | 99.3% (active) | 11% | 99% (active) | 99.3% (active) | -1% | 99% (active) | 90.5% (active) | 3% | 99% (active) | 98.5% (active)
17 | CCC1(O)C(=O)OCc2c1cc1n(c2=O)Cc2cc3cc4c(cc3nc2-1)OCO4 (centres undefined) | 97% (active) | 92% (active) | 86.6% (active) | 98% (active) | 96% (active) | 86.3% (active) | 97% (active) | 96% (active) | 85.2% (active) | 90% (active) | 91% (active) | 73% (active) | 92% (active) | 89% (active) | 90% (active) | 93% (active) | 79% (active) | 92.7% (active)
18 | O=C(CCl)Nc1ccc(Cl)cc1 | 3% | 44% | 54.6% | 1% | 29% | 59.5% | -2% | 44% | 67.3% | -2% | 16% | 40.9% | 1% | 40% | 51.9% | 1% | 45% | 61.2%
